Out of some 340,000 compounds screened, about 2,100 (0.62%) were called active. Only a sample is shown. Potency and affinity values are given separately. Unmarked numbers belong to inactive results.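 How the source made its calls: active means first-screen hits whose inhibition reached a set limit at any dose in the follow-up dose series; inconclusive means inhibition above the set first-screen limit but never retested; inactive means the rest.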

Chain of Rac GTPase-activating protein 1 (Homo sapiens) (Q9H0H5 whole entry, looked up): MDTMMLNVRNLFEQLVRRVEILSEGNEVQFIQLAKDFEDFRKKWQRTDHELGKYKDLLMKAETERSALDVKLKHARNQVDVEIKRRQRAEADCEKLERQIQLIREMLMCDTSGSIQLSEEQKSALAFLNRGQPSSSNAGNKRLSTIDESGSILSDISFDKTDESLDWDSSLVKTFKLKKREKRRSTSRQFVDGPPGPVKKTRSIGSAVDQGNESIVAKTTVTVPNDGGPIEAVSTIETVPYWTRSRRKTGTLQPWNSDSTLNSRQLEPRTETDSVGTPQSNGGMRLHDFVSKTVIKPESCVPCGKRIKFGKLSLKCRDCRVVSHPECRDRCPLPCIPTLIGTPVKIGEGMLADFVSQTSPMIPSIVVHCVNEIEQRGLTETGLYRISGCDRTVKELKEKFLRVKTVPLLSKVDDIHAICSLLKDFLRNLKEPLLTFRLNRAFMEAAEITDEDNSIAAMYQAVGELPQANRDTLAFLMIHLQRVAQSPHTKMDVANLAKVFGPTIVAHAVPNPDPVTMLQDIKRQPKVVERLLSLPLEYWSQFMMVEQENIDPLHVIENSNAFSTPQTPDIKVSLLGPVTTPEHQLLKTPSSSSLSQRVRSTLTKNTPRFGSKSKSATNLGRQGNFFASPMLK

This assay addresses Rac GTPase-activating protein 1 (Homo sapiens) (UniProt Q9H0H5). The assay can be described thus: blockers of MgcRacGAP-driven Rac1 GTP hydrolysis – biochemical, ADP Hunter fluorescence, primary and confirmatory, confirmation (AID 624330).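 Further: fluorescence reports GDP produced by GAP-driven GTP hydrolysis.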 As to conditions: MgcRacGAP-stimulated Rac1 GTP hydrolysis, at 30 µM, stronger effect = higher value, GST-tagged Rac1 F28L mutant substrate.
The term inhibition denotes the relative decrease from the control value, in per cent. On to `CC(C)(Oc1ccc(Cl)cc1)C(=O)NC1CC1`, for which the inhibition was 7.55%. Turning to `CCC(C)c1ccc(OCC(=O)Nc2ccc3c(c2)C(=O)NC3=O)cc1` (stereo not drawn), the inhibition was 5.62%. For `c1ccc(-c2ccccc2OCCCCN2CCCCC2)cc1` the value was 29.3%.

As for `C=CCNC(=S)N/N=C(\C)c1ccc(-n2ccnc2)cc1`, the inhibition is -11.5%. For `COc1ccc(NC(=O)CN(C)C2CCCCC2)cc1Cl` the value was 12.2%; for `CN(CC(=O)Nc1ccc(S(N)(=O)=O)cc1)C1CCCCC1`, 1.98%; for `CN(CC(=O)Nc1ccc(Cl)cc1)C1CCCCC1`, 9.37%. Regarding `O=C(CN1CCOCC1)Nc1ccc2c(c1)OC(F)(F)O2`, the inhibition is 1.95%. With `CC1CCCCN1CC(=O)Nc1ccc2c(c1)OC(F)(F)O2` (stereo not drawn), the inhibition was -6.38%.

Consider `CN(CC(=O)Nc1ccc(Cl)c(Cl)c1)C1CCCCC1`, for which the inhibition was 23.1%.

`c1ccc(Cc2nc3ccccc3o2)cc1`: the inhibition is 8.84%.

As to `CCN(c1ccccc1)S(=O)(=O)c1ccc(C(=O)Nc2cccc(NC(C)=O)c2)cc1`, the inhibition is 5.09%. On to `COc1ccc(/C=C2\SC(=S)N(CCC(=O)Nc3ccc(C(=O)O)cc3)C2=O)cc1OC`, for which the inhibition was 0.85%. With `CC(=Nc1ccccc1)Nc1ccccc1`, the inhibition is 5.11%. Consider `O=C(Cc1ccccc1)Nc1ccc(C(=O)Nc2ccc(O)cc2)cc1`, for which the inhibition is 24.4%.

As to `COCC(=O)Nc1ccc(F)cc1`, the inhibition was -1.69%. In the case of `O=C(COC(=O)c1ccc(O)cc1)Nc1ccccc1`, the inhibition is 10.2%.

As for `CC(=O)Nc1ccc(N=Nc2ccccc2)cc1`, the inhibition is 0.87%. As to `CC(=O)Nc1ccc(N=NN2CCOCC2)cc1`, the inhibition was 4.54%.

As to `NC(=Nc1ccccc1)Nc1ccccc1`, the inhibition is 7.17%.

In the case of `O=C(CC(=O)Nc1ccc(F)cc1)Nc1ccc(F)cc1`, the inhibition was 5.61%. Turning to `CCC(Oc1ccccc1)C(=O)Nc1ccccc1N1CCCC1` (stereo not drawn), the inhibition was 7.77%. With `CNC(=O)c1oc(-c2ccccc2)nc1C`, the inhibition was 10.8%. Next, `O=C(COC(=O)C1CC(=O)N(c2ccc3c(c2)OCCO3)C1)Nc1ccc2c(c1)CCC2` (stereo not drawn): 8.9%; `O=C1CC(NS(=O)(=O)c2cccnc2)CN1c1cccc(F)c1` (stereo not drawn): 6.2%. Next, `COC(=O)C(C(=O)N1CCN(C)CC1)C1CCCCCC1` (stereo not drawn): -1.36%; `Cc1ccc(NC(=O)c2cc(S(=O)(=O)N3CCOCC3)ccc2Cl)cc1S(=O)(=O)N1CCOCC1`: 9.95%.

On to `Cc1ccc(Nc2nc3ccccc3n3cnnc23)c(Cl)c1`, for which the inhibition was 5.8%. Regarding `CCN(CC)C(=O)Cn1cc(C(=O)C(=O)NCCc2c[nH]c3ccccc23)c2ccccc21`, the inhibition was 7.03%.

As for `CCN(CC)CCN(C(=O)c1cc2ccccc2cc1OC)c1nc2ccc(F)cc2s1`, the inhibition is 6.61%. For the compound `COc1cc(CN2CCN(C(O)(c3ccccc3)c3ccccc3)CC2)cc(OC)c1OC`, the inhibition was 27.9%. On to `COc1cc(OC)c(OC)cc1CN1CCN(Cc2ccc(C(F)(F)F)cc2)CC1`, for which the inhibition is 24.6%. Regarding `COc1ccc(CN2CCCCCC2)cc1`, the inhibition is 18.2%. Consider `FC(F)(F)c1ccc(CN2CCCCCC2)cc1`, for which the inhibition was 16.1%. In the case of `O=C(O)CC1(CC(=O)NCc2cc(F)cc3c2OCOC3)CCCCC1`, the inhibition is 5.25%.

Consider `CN(CCc1cn[nH]c1)C(=O)CC1C(=O)NCCN1Cc1ccccc1C(F)(F)F` (stereo not drawn), for which the inhibition was -8.64%. Regarding `Cc1ccc(C(=O)NC(=O)CSc2ncccc2C(=O)O)cc1`, the inhibition is 1.2%.

Regarding `Cc1ccc(S(=O)(=O)NN2C(=O)c3ccccc3NC2(C)C)cc1`, the inhibition is 6.9%. As for `CC[C@H](C)[C@H](NC(N)=O)C(=O)Nc1ccc2c(c1)OCO2`, the inhibition is 3.75%. On to `N#Cc1ccccc1S(=O)(=O)N1CCC(C(=O)Nc2cccc(C(=O)NC3CC3)c2)CC1`, for which the inhibition was -0.25%. For `CCOC(=O)c1c(/N=C/c2ccc(OC)cc2O)sc2c1CCN(C)C2` the value was 17%.

`CCOC(=O)c1cc(CC)sc1/N=C/c1c(O)ccc2ccccc12`: the inhibition is 8.65%. As for `CCOC(=O)c1c(/N=C/c2ccc(C)cc2O)sc2c1CCC2`, the inhibition was 5.81%. As for `Cc1cc(C(=O)O)ccc1N=Cc1c(O)ccc2ccccc12`, the inhibition was 3.39%. Next, `N#Cc1ccc(OCC(=O)N2CCN(C(=O)c3ccco3)CC2)cc1`: 3.79%. Take `Cc1cc(COc2ccccc2OCc2cc(C)no2)on1`: the inhibition is 9.58%. With `CCOC(=O)c1c(NC(C)=O)sc2c(OC)c(Br)ccc12`, the inhibition was -9.05%. For the compound `CCOC(=O)c1c(N)sc(N)c1C(=O)OCC`, the inhibition was 7.17%. With `CCOC(=O)c1c(N)sc2c(OCC)c(Br)ccc12`, the inhibition is 5.92%. With `CCOC(=O)c1c(NC(C)=O)sc2c(O)c(Br)ccc12`, the inhibition was 4.12%. In the case of `CN(CC(=O)Nc1ccc(F)cc1)C(=O)COC(=O)CCN1C(=O)C2CC=CCC2C1=O` (stereo not drawn), the inhibition was 2.06%. Turning to `O=C(CSc1nc(=O)n(CCN2CCOCC2)c2c1CCCC2)Nc1ccc([N+](=O)[O-])cc1`, the inhibition is -4.11%. Consider `COc1ccc(NC(=O)NNC(=O)C(C)Oc2ccc3ccccc3c2)cc1OC` (stereo not drawn), for which the inhibition was 12.5%. As to `CCn1c(=O)c2c3c(sc2n2cnnc12)CCC3`, the inhibition was 4.61%. Next, `CCn1c(=O)c2c3c(sc2n(C)c1=O)CCC3`: 10.3%. For the compound `c1ccc(CN2CCC3CC2c2cc(N4CCOCC4)ccc23)cc1` (stereo not drawn), the inhibition was 11.4%. For `O=C1OCC2=C1C(c1ccc(F)cc1)Sc1ccccc1N2` (stereo not drawn) the value was -0.0633%.

Regarding `CCOC(=O)c1c(C)[nH]c2c1cc(O)c1ccccc12`, the inhibition was 13.6%. For the compound `CCOC(=O)c1c(OCC)[nH]c2ccc(O)cc12`, the inhibition was 7.01%. For the compound `CS(=O)(=O)N1CCN(c2ccc(NC(=O)CSc3ccc(Cl)cc3)cc2)CC1`, the inhibition was 3.35%. In the case of `CCN1/C(=C/c2ccc3cc(C)ccc3[n+]2CC)Sc2ccc3sccc3c21`, the inhibition was 6.5%.

Take `C=CC[n+]1c(/C=C2\C=Cc3cc(C)ccc3N2CC)ccc2ccccc21`: the inhibition is 17.6%. In the case of `CCN1/C(=C/c2ccc3ccccc3[n+]2CCCS(=O)(=O)[O-])C=Cc2cc(C)ccc21`, the inhibition was 5.54%.

On to `CCN1/C(=C/c2ccc3cc(C)cc(C)c3[n+]2CC)Sc2cc(C)ccc21`, for which the inhibition was 24.3%.

Take `CCN1/C(=C/c2ccc3cc(C)ccc3[n+]2CC)Sc2cc(C)c(C)cc21`: the inhibition was 15.9%. For `Cc1ccc2c(c1)S/C(=C\c1cccc[n+]1C)N2CCO`, the inhibition is 4.89%.

Take `CCN1/C(=C/c2ccc3cccc(C)c3[n+]2CC)Sc2ccccc21`: the inhibition was 17.8%. For `CCN1/C(=C\c2ccc3cc(C)ccc3[n+]2CC)Sc2cc(C)c(C)cc21` the value was 5.51%; for `Cc1ccc2nc(SCC(=O)Nc3ccccc3F)nc(=O)n2c1`, 3.36%; for `Cc1ccc(N(CC(=O)NCc2ccco2)C(=O)CCC(=O)Nc2ccccn2)c(C)c1`, 10.2%. For `CS(=O)(=O)N(CC(=O)N/N=C/c1cccs1)c1cccc(Cl)c1Cl`, the inhibition was 11.9%. For `NS(=O)(=O)c1ccc(CNC(=O)Cc2ccc(S(=O)(=O)N3CCOCC3)s2)cc1` the value was 9.4%; for `C/C(=N\NC(=O)c1c[nH]c2ccccc12)c1ccc2c(c1)OCO2`, 12.8%.

For `Fc1ccccc1/C=N/N1CCN(Cc2ccccc2Cl)CC1`, the inhibition is -7.94%. For `CCN(CC)S(=O)(=O)c1ccc(NC(=O)c2cccc3c2C(=O)N(CCOC)C3)cc1` the value was 8.69%; for `Cc1ccccc1N1C(=O)C(Cl)=C(N2CCCCCC2)C1=O`, -5.76%.

Regarding `CN1CCN(C2=C(Cl)C(=O)c3ccccc3C2=O)CC1`, the inhibition was 12.8%. Turning to `COC(=O)[C@]1(Cc2ccccc2)N[C@H](CN(C)C(=O)c2ccc(F)cc2)[C@@H]2C(=O)N(C)C(=O)[C@@H]21`, the inhibition was 1.31%. On to `CCCCC[n+]1cccc2c3ccccc3ccc21`, for which the inhibition was 16.4%. For `Cc1c2ccccc2c(C)c2c1ccc1ccccc12`, the inhibition was 0.81%. In the case of `O=C(Nc1cccc2ccccc12)N1CCOCC1`, the inhibition was -1.28%. Next, `O=C(Cc1cccs1)Nc1nncs1`: 0.97%; `CCOC(=O)N1CCN(C(=O)c2ccc3c(=O)n(CCc4ccccc4)c(=S)[nH]c3c2)CC1`: 5.18%.

Turning to `Cc1ccc(Cl)cc1N1CCN(C(=O)Cn2ccc3ccccc3c2=O)CC1`, the inhibition is 4.81%. With `CCN1CCN(CCCNC(=O)C2CCN(c3nnc(-n4cccc4)s3)CC2)CC1`, the inhibition is 16.4%. Turning to `CCOc1ccc(CCNC(=O)C2CCN(c3nnc(-n4cccc4)s3)CC2)cc1`, the inhibition was -0.04%.

Regarding `CCOCC(=O)Nc1ccc(-c2cn3cccnc3n2)cc1`, the inhibition was 1.23%. For the compound `CCCCn1nc(C(=O)Nc2cc(C(F)(F)F)ccc2N2CCOCC2)ccc1=O`, the inhibition was 4.58%.

Regarding `O=C(CSc1nnnn1-c1cccc2ccccc12)Nc1ccc(N2CCOCC2)c(Cl)c1`, the inhibition was -5.56%. For the compound `CCOc1ccc(N=Cc2c(O)cc(C)oc2=O)cc1`, the inhibition is 30%.

On to `Cc1cccc(N=Cc2c(O)cc(C)oc2=O)c1`, for which the inhibition was 5.21%. For the compound `CC1Cc2ccccc2N1C(=O)COc1nc2ccccc2nc1N1CCOCC1` (stereo not drawn), the inhibition is 0.29%.

On to `CN1/C(=C\C=N\NC(=O)c2cccnc2)C(C)(C)c2ccccc21`, for which the inhibition is 4.5%. In the case of `CN1/C(=C\C=Nc2ccc3ccccc3c2)C(C)(C)c2ccccc21`, the inhibition was 12.2%. As to `CN1/C(=C/C=N/NC(=O)c2ccc([N+](=O)[O-])cc2)C(C)(C)c2ccccc21`, the inhibition is 2.66%. In the case of `Cc1ccccc1N=C/C=C1\N(C)c2ccccc2C1(C)C`, the inhibition was 4.55%. For the compound `CN1/C(=C\C=N\O)C(C)(C)c2ccccc21`, the inhibition is 15.1%. For `CO/N=C/C=C1/N(C)c2ccccc2C1(C)C` the value was 6.44%.

Source of the values: PubChem BioAssay AID624330 (Southern Research Specialized Biocontainment Screening …, 2012).
